This note sets out measurements from ChEMBL document CHEMBL1157539, “Thousands of chemical starting points for antimalarial lead identification” (Nature, 2010).

Common to all, as to format: functional
Test [1] concerns Plasmodium falciparum. Put plainly: GSK_TCMDC: Inhibition of Plasmodium falciparum 3D7 in whole red blood cells, using parasite LDH activity as an index of growth. Test compounds present at 2uM.
The test system of test [2] is Plasmodium falciparum. As to the kind of experiment: GSK_TCMDC: Inhibition of Plasmodium falciparum Dd2 in whole red blood cells, using parasite LDH activity as an index of growth. Test compounds present at 2uM.
The next test concerns HepG2. Put plainly: GSK_TCMDC: Percent inhibition of human HepG2 cell line. Test compounds present at 10uM.

A word on the Inhibition: it is how much of the control response was suppressed. Read a low Inhibition as a weak effect.

Molecules are shown by their SMILES.

`O=C(NCCCCCN1CCCN(C(=O)Nc2ccc(Cl)c(C(F)(F)F)c2)CC1)C1CC1c1ccc(Cl)c(Cl)c1` (stereo not given): the Inhibition in the test on Plasmodium falciparum [1] is reported as 100%; with Plasmodium falciparum [2] it was 1%; in the test on HepG2, 41%.

Turning to `Cc1cnc(Nc2ccccc2)nc1NCCC(=O)Nc1ccccc1.O=C(O)C(F)(F)F`, the values for the Inhibition in the test on Plasmodium falciparum [1], with Plasmodium falciparum [2] and in the test with HepG2 were 89%, 7% and 10%, respectively.

Consider `COCCCNc1nc2cc(OC)c(OC)cc2c2nc(-c3ccccc3)nn12`, for which the values for the Inhibition with Plasmodium falciparum [1], in the test with Plasmodium falciparum [2] and in the test on HepG2 were 95%, 97% and 6%, respectively.

In the case of `CC(=O)N(C)c1cccc(C(=O)Nc2cccc(-c3ccc(-c4nc5cc(C(F)(F)F)ccc5[nH]4)cc3)c2)c1`, the results for the Inhibition with Plasmodium falciparum [1], in the test on Plasmodium falciparum [2] and with HepG2 were 90%, 31% and 63%, respectively.

In the case of `Cc1oc(-c2ccccc2)nc1CCOc1ccc(C[C@H](Nc2ccccc2C(=O)c2ccccc2)C(=O)NCc2ccccn2)cc1`, the Inhibition was 88% in the test with Plasmodium falciparum [1], 54% in the test on Plasmodium falciparum [2] and 0% in the test with HepG2.

`CCC(Cc1cnc2nc(N)nc(N)c2n1)c1ccc(C(=O)O)cc1` (stereo not given): the Inhibition with Plasmodium falciparum [1] was 93%; in the test on Plasmodium falciparum [2], 0%; with HepG2 it was 15%.

For the compound `Br.CCCC1N=C(N)N=C(N)N1c1ccc(OC)cc1` (stereo not given), the Inhibition was 96% in the test on Plasmodium falciparum [1], 4% in the test on Plasmodium falciparum [2] and 0% in the test on HepG2.

For `Cl.c1ccc2cc(CNCCCN3CCN(CCCNCc4ccc5ccccc5c4)CC3)ccc2c1`, the Inhibition was 100% in the test on Plasmodium falciparum [1], 65% in the test on Plasmodium falciparum [2] and 60% in the test on HepG2.

With `C=CCc1cc(C2CCN(CCCCNC(=O)c3ccc(-c4ccc(C#N)cc4)cc3)CC2)c(OCC(N)=O)c2c1CCCC2`, the Inhibition in the test with Plasmodium falciparum [1] amounted to 100%; with Plasmodium falciparum [2] it was 92%; with HepG2 it was 43%.

`S=C(NCCc1ccccc1)Nc1ccc2ncsc2c1`: the Inhibition in the test on Plasmodium falciparum [1] was 96%; in the test with Plasmodium falciparum [2], 3%; with HepG2 it was 0%.

Turning to `Cc1ccc2c(=O)cc(CCc3cccc(F)c3F)n(CC(=O)N(Cc3ccc(-c4ccc(C(F)(F)F)cc4)cc3)C3CCN(C)CC3)c2n1.O=C(O)C(O)C(O)C(=O)O`, the Inhibition with Plasmodium falciparum [1] was determined as 86%; with Plasmodium falciparum [2] it was 76%; in the test on HepG2, 49%.

`O=C(Nc1cccc(CN2CCCN(Cc3ccsc3)CC2)c1)c1cc2ccccc2s1.O=C(O)C(F)(F)F`: the Inhibition in the test on Plasmodium falciparum [1] is 96%; in the test with Plasmodium falciparum [2], 29%; with HepG2 it was 25%.

Regarding `Cc1ccc(CNC(=N)NC(=O)c2nc(Cl)c(NCc3ccc(Cl)cc3)nc2N)c(C)c1`, the Inhibition is 100% in the test with Plasmodium falciparum [1], 100% in the test on Plasmodium falciparum [2] and 28% with HepG2.

Regarding `CCCNC(=O)Nc1ccc(N(C)c2ccnc(NC3CC3)n2)cc1`, the Inhibition in the test on Plasmodium falciparum [1] turned out to be 100%; with Plasmodium falciparum [2], 88%; with HepG2, 28%.

For `Cc1cccc2nc(-c3ccc(-c4cccc(CN5CCC(CO)CC5)c4)s3)[nH]c12.O=C(O)C(F)(F)F`, the Inhibition came to 99% in the test with Plasmodium falciparum [1], 61% in the test with Plasmodium falciparum [2] and 20% in the test on HepG2.

Take `Cc1cccc2nc(-c3ccc(-c4cccc(CN5CCCCC5)c4)s3)[nH]c12.O=C(O)C(F)(F)F`: the Inhibition in the test with Plasmodium falciparum [1] is recorded as 100%; in the test with Plasmodium falciparum [2] it was 92%; in the test on HepG2, 11%.

For `Cc1nnnn1-c1ccc(C(=O)N2CCC3(CC2)CN(Cc2ccc(Cl)c(Cl)c2)C(=O)O3)cc1`, the Inhibition is recorded as 100% in the test on Plasmodium falciparum [1], 99% in the test on Plasmodium falciparum [2] and 2% in the test on HepG2.

Take `O=C(Cc1ccc(Cl)cc1)NC1CCN(c2ccnc3cc(Cl)ccc23)C1.O=C(O)C(F)(F)F` (stereo not given): the figures for the Inhibition with Plasmodium falciparum [1], in the test on Plasmodium falciparum [2] and in the test with HepG2 were 82%, 99% and 13%, respectively.

As to `CC(C)N1CCN(C(=O)c2ccc(CNCCCN3CCN(c4cccc(Cl)c4Cl)CC3)s2)CC1.Cl`, the results for the Inhibition in the test with Plasmodium falciparum [1], in the test on Plasmodium falciparum [2] and in the test with HepG2 were 100%, 44% and 51%, respectively.

For the compound `O=C(Nc1cccc(-c2ccc(-c3nc4ccccc4[nH]3)cc2)c1)c1cccnc1`, the figures for the Inhibition in the test with Plasmodium falciparum [1], with Plasmodium falciparum [2] and with HepG2 were 100%, 1% and 18%, respectively.

Regarding `COc1cc(-c2nc(-c3ccc(C(=O)c4ccc(F)cc4)cc3)c(-c3ccccc3)[nH]2)cc(OC)c1O`, the Inhibition in the test with Plasmodium falciparum [1] turned out to be 100%; in the test with Plasmodium falciparum [2], 100%; in the test with HepG2 it was 0%.

Regarding `CS(=O)(=O)Nc1ccc2[nH]cc(C3CCN(CC4CCC(NC(=O)/C=C/c5ccc(Cl)c(Cl)c5)CC4)CC3)c2n1` (stereo not given), the Inhibition in the test with Plasmodium falciparum [1] came to 99%; with Plasmodium falciparum [2] it was 10%; with HepG2, 2%.

Consider `O=C(NCc1ccccc1)OC1CNCCC1c1ccc(C(O)Cc2ccccc2)cc1.O=C(O)C(F)(F)F` (stereo not given), for which the Inhibition with Plasmodium falciparum [1] came out at 87%; in the test with Plasmodium falciparum [2], 5%; in the test on HepG2, 8%.

As for `Fc1cccc(C=NNc2ccnc3cc(Cl)ccc23)c1`, the Inhibition with Plasmodium falciparum [1] is 99%; in the test on Plasmodium falciparum [2] it was 91%; in the test on HepG2 it was 6%.

In the case of `COc1ccc(NC(=O)[C@H](CC(C)C)Nc2cc(C)nc(NCCc3ccccc3OC)n2)cc1.O=C(O)C(F)(F)F`, the Inhibition in the test with Plasmodium falciparum [1] was 99%; with Plasmodium falciparum [2] it was 68%; with HepG2, 9%.

On to `CC(C)CNCc1ccc(-c2cccc(CNc3ccc4ncccc4c3)c2)cc1.O=C(O)C(F)(F)F`, for which the Inhibition came out at 96% with Plasmodium falciparum [1], 31% with Plasmodium falciparum [2] and 29% in the test with HepG2.

As to `CCNc1cc(C(=O)N[C@@H](Cc2ccccc2)[C@H](O)CNC23CCC(CC2)CC3)cc(N2CCCCS2(=O)=O)c1.Cl`, the results for the Inhibition in the test with Plasmodium falciparum [1], in the test with Plasmodium falciparum [2] and in the test with HepG2 were 99%, 98% and 10%, respectively.

As to `COc1ccc(CCN(C)CCOc2ccc(NC(=O)c3cc(SC)cc4c(=O)c5ccccc5[nH]c34)cc2)cc1OC`, the Inhibition in the test with Plasmodium falciparum [1] worked out at 87%; in the test on Plasmodium falciparum [2], 44%; in the test with HepG2, 7%.

Take `COc1ccc2nccc([C@@H](O)CN3CCC(NCc4cc5c(F)ccc(F)c5[nH]4)CC3)c2n1.CS(=O)(=O)O`: the Inhibition was determined as 100% in the test with Plasmodium falciparum [1], 76% with Plasmodium falciparum [2] and 22% in the test with HepG2.

With `COc1ccc(NC(=O)/C=C/c2ccc(Cl)c(C(F)(F)F)c2)cc1OCCN(C(C)C)C(C)C.O=C(O)C(F)(F)F`, the Inhibition in the test on Plasmodium falciparum [1] came to 95%; in the test with Plasmodium falciparum [2] it was 28%; in the test with HepG2, 18%.
